Experimental findings from the supplement of paper PMC3334620 are described below.

The full ranking holds about 33,000 sequences; the median of “E-score (-0.5 to 0.5)” is about -0.036, and the highest 2% start at about 0.37. Many of the other results were omitted from the sample, so the highest values are more common in it than they were.

For the assay, the target named is T1, Yer064c (UniProt P40041).
T1 sequence: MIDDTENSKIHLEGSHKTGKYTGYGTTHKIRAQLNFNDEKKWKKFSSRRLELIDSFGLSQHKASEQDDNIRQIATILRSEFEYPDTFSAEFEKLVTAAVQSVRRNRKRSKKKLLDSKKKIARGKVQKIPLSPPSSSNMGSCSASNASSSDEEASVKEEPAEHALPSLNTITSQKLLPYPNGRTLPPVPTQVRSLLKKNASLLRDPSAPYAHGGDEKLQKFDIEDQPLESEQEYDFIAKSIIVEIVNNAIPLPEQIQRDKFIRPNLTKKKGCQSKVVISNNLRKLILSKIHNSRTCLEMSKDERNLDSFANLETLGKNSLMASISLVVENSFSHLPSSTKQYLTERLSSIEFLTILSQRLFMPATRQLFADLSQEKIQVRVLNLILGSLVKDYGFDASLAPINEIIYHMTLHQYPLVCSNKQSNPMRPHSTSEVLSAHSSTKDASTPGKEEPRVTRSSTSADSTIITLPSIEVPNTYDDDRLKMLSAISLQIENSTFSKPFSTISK
In words: PBM E-score (8-mer binding enrichment) (E-score (-0.5 to 0.5)); higher = stronger / more preferred TF binding. To be noted: protein concentration: 200 nM; construct: GST-full length. How it is done:
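Universal 'all 10-mer' protein binding microarrays (Agilent AMADID 015681) probed with GST-tagged S. cerevisiae TFs (full-length or DBD) made by in vitro transcription/translation (PURExpress), about 100-200 nM. Bound TF was detected with fluorescent anti-GST. Each ungapped 8-mer (which stands for itself and its reverse complement) is scored by the PBM enrichment score (E-score), a modified Wilcoxon-Mann-Whitney statistic from -0.5 to +0.5, computed with the Universal PBM Analysis Suite. Scale: above 0.35 generally sequence-specific binding.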
Regarding CTACTAAG, the “PBM E-score” value amounted to 0.0152.
Turning to GCGGCGAA, the “PBM E-score” value was -0.17.
Consider ACACGACC, for which the “PBM E-score” value turned out to be -0.0158.
The figure for ACTATTCA is 0.106; for CGGACTCA it is 0.411.
The figure for CTTAGTCC is 0.37; for CTGATTTA it is 0.238.
As for ACAAAACT, the figure is -0.0935; as for ATGACTGA, 0.464; as for AGACGACT, 0.397.
As to AAGATTAC, the “PBM E-score” value was determined as 0.241.
The figure for GACTCACA is 0.472; for GATAATCA it is 0.384.
Consider AGGACTTC, for which the “PBM E-score” value came out at 0.201.
The figure for ACTCAGTC is 0.411; for CTAACCGA it is 0.171; for CAAAACTC it is -0.0536.
The figure for CCGCGTTC is -0.274; for ACGAGTCG it is 0.383.
As for GAGTCAGA, the figure is 0.472; as for ATGACCGA, -0.0163; as for TGACTTAA, 0.435.
CTCGAGTA: the “PBM E-score” value is 0.109.
The figure for TCTGGACA is -0.266.
As for AAACCGGC, the figure is -0.0714.
As for CACCTAGG, the figure is 0.0188; as for CGGAGTTA, -0.0037; as for CACTGTGG, -0.177.
Regarding CGTTTCGC, the “PBM E-score” value is -0.125.
As for CTTCGCGA, the figure is 0.105.
In the case of GGAACTGA, the “PBM E-score” value was determined as -0.00126.
As for CTCAGTGA, the figure is 0.235.
In the case of AACAGTCT, the “PBM E-score” value turned out to be 0.204.
The figure for GGGACTGA is 0.119; for GTGGCAAC it is -0.295.
As for GCCTAGGC, the figure is -0.179; as for GACTTAAA, 0.325.
As for CATTTCGA, the figure is -0.0334; as for AACCGCTA, -0.169.
Consider GGCACGGA, for which the “PBM E-score” value was -0.127.
As for ATTTTGTA, the figure is 0.00667; as for CGAGTCCA, 0.0419.
The figure for AAGGCATA is -0.129; for CGTTCACA it is 0.0136.
The figure for TCGAGTAA is 0.11; for CATCTGTA it is -0.0129.
For AGCGACTA, the “PBM E-score” value amounted to 0.391.
As for CCGGAGTC, the figure is 0.373; as for CGGCGAGC, -0.108.
As for AAAACTAA, the figure is 0.134; as for CCCTCTGC, -0.226; as for CTAGTCGC, 0.316.
The figure for AGCTAGAT is -0.12; for GCGCGACA it is -0.0346; for GAAACTAC it is 0.00139.
Turning to ATTCCATA, the “PBM E-score” value was found to be -0.0291.
The figure for CGCCCTTC is -0.212.
Consider GGAGTCAC, for which the “PBM E-score” value worked out at 0.485.
The figure for AAAATAAC is 0.0567.
For AATCACCA, the “PBM E-score” value turned out to be 0.374.
Regarding AAGCACCG, the “PBM E-score” value is -0.164.
The figure for ACGACTGC is 0.19; for AGGTCTTA it is 0.0474.
The figure for ATATCATC is -0.113.
As for GGATTCAA, the figure is 0.18.
As to AGGTCACT, the “PBM E-score” value was 0.0701.
The figure for CTCATCGA is 0.173.
The figure for AAATCATC is 0.403; for GAAAGAAA it is -0.0206; for GATTATGC it is 0.112.
Regarding ACTCACTA, the “PBM E-score” value was 0.346.
Consider ATTAATCC, for which the “PBM E-score” value was 0.256.
The figure for CAGAACTG is 0.139.
For the sequence ACAGAGTA, the “PBM E-score” value came out at 0.0495.
As for ATGATTTA, the figure is 0.415.
As for AGAGTCGG, the figure is 0.326; as for CCCGGCAA, -0.166; as for CACTTTAC, 0.0259.
The figure for ACTCAGCC is 0.335; for CGAGTCAC it is 0.477; for AGCCCGGG it is -0.144.
For AGACCCGG, the “PBM E-score” value came out at -0.0102.
As for AACTCTAC, the figure is -0.212; as for ATAATCTC, 0.137; as for ACTCGTAG, 0.218.
The figure for ATCATGAA is 0.266.
